Here are results for 5 molecules from PubChem BioAssay.

The nature of assay [1]: small molecules captured by biotinylated probe aFSTL3 – biochemical, small-molecule microarray, fluorescence 635/667, stem cell growth factor project, primary screen (AID 1064).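 Note: measures binding of the biotinylated anti-FSTL3 antibody to printed compounds.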 The conditions noted are these: higher = more signal.
Assay [2] in a line: binders from COS7 lysate, DM2A8 probe, primary screen, torsin A project, cell lysate, small-molecule microarray, fluorescence 635/667 (AID 1065). The conditions noted are these: higher = more signal, COS7 lysate expressing mutant human TOR1A.
Assay [3] is described as follows: small molecules captured by biotinylated probe aFGF2 – biochemical, small-molecule microarray, fluorescence 635/667, stem cell growth factor project, primary screen (AID 1067).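 Note: measures binding of biotinylated aFGF2 protein to printed compounds on slides; z-score merges feature fluorescence and signal-to-noise across triplicate slides.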 The conditions noted are these: higher = more signal.
Assay [4] can be described thus: small molecules captured by biotinylated probe aFGF10 – biochemical, small-molecule microarray, fluorescence 635/667, stem cell growth factor project, primary screen (AID 1071).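 Note: score merges 667 nm spot intensity and signal to noise from triplicate slides.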 The conditions noted are these: higher = more signal.
In assay [5] the target is Neurogenic locus notch homolog protein 2 (Homo sapiens) (UniProt Q04721). As to the kind of experiment: small molecules binding Notch2 protein – biochemical, small-molecule microarray, 635 nm fluorescence, stem cell growth factors, primary screen (AID 1073). The conditions noted are these: higher = more signal.
In assay [6] the target is Pro-neuregulin-1, membrane-bound isoform (Homo sapiens) (UniProt Q02297). Kind of assay: small molecules binding neuregulin-1 protein – biochemical, small-molecule microarray, fluorescence 635/667, psychiatric disease protein project, primary screen (AID 1075).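 Note: score combines 667 nm spot fluorescence with signal to noise.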 The conditions noted are these: NRG1 binding, 635 nm fluorescence, higher = more signal.
The test system of assay [7] is Neuregulin-1 EGF-like domain. As to the kind of experiment: small molecules binding NRG1 EGF domain – biochemical, small-molecule microarray, 635 nm fluorescence, primary screen (AID 1081).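 Note: binding of the protein to compounds printed on small-molecule microarray slides.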 The settings on record: higher = more signal.
A short description of assay [8]: FRG1 expression reporter modulators in myotubes – cell-based, C2C12 myotubes, firefly/Renilla luciferase, luminescence, FRG1 inhibition for FSHD, primary screen (AID 1084). The conditions noted are these: FRG1 promoter luciferase, higher = more signal, called active from +8 up or from −8 down.
Assay [9] in a line: small molecules captured by biotinylated probe aFST – biochemical, small-molecule microarray, fluorescence 635/667, stem cell growth factor project, primary screen (AID 1086).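 Note: score merges 667 nm fluorescence with signal-to-noise of each printed compound spot.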 The settings on record: higher = more signal.
The nature of assay [10]: binders of probe aHhip on microarray, primary screen, stem cell growth factor project, biochemical, small-molecule microarray, fluorescence 635/667 (AID 1087).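 Note: score merges spot fluorescence at 667nm with spot signal to noise ratio.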 The conditions noted are these: higher = more signal.
Assay [11] deals with PRMT1 (protein arginine N-methyltransferase 1). Kind of assay: small molecules binding arginine methyltransferase PRMT1 – biochemical, small-molecule microarray, 635 nm fluorescence, primary screen (AID 1088).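 Note: binding of Prmt1 protein to compounds spotted on small-molecule microarray slides.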 The conditions noted are these: higher = more signal.
A short description of assay [12]: growth effects on S. cerevisiae YJM789 – YJM789 clinical isolate, OD600, 24 h, basal, primary screen (AID 1089).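 Note: growth of clinical yeast isolate S. cerevisiae YJM 789 seeded 1000 cells per well; test concentration not given here.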 The conditions noted are these: higher = more signal, called active from +8 up or from −8 down.
Assay [13] in a line: S. pombe growth modifiers, basal conditions – strain 972, OD600, 24 h, no modulator, primary screen (AID 1090).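 Note: basal condition with compound alone and no growth modifier present; test concentration not given here.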 The conditions noted are these: S. pombe 972 growth, higher = more signal, called active from +8 up or from −8 down.
Assay [14] is described as follows: budding yeast growth modifiers under rapamycin – strain BY4716, OD600, 96 h, primary screen (AID 1091). Note: test concentration not given here. The settings on record: S. cerevisiae BY4716 + rapamycin, higher = more signal, called active from +8 up or from −8 down.
The target of assay [15] is Torsin-1A-interacting protein 2 (Homo sapiens) (UniProt Q8NFQ8). Kind of assay: small molecules binding lysate-expressed LULL1 – cell lysate, human LULL1 lysate, 635/667 nm fluorescence, primary screen (AID 1092).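 Note: probe is lysate of COS7 cells overexpressing human LULL1; score merges per-feature 667 nm fluorescence with signal-to-noise.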 The conditions noted are these: small-molecule microarray, hLULL1 lysate binding, 635 nm fluorescence; higher = more signal.
A short description of assay [16]: optical density change of DRC41 E. coli – strain DRC41, OD650, 24 h, E. coli filamentation project, primary screen (AID 1093).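 Note: MC1000 strain lacking acrAB efflux and sulA so SOS filamentation is blocked; test concentration not given here.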 The conditions noted are these: E. coli DRC41 growth, higher = more signal, called active from +8 up or from −8 down.
A short description of assay [17]: probe aLefty2 binding to arrayed compounds – biochemical, biotinylated probe, 635/667 nm fluorescence, primary screen (AID 1094).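 Note: score merges spot fluorescence near 667 nm with spot signal-to-noise ratio.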 The conditions noted are these: small-molecule microarray, higher = more signal.
The subject of assay [18] is Noggin (protein binding on small-molecule microarray). Kind of assay: small molecules binding Noggin protein – biochemical, 635/667 nm fluorescence, primary screen (AID 1095).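 Note: score merges 667 nm feature fluorescence with signal to noise over triplicate slides.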 The conditions noted are these: 635 nm fluorescence, higher = more signal.
Assay [19] deals with Neurogenic locus notch homolog protein 3 (Homo sapiens) (UniProt Q9UM47). Kind of assay: small molecules binding NOTCH3 protein – biochemical, 635/667 nm fluorescence, primary screen (AID 1096). The conditions noted are these: small-molecule microarray, 635 nm fluorescence, higher = more signal.
The nature of assay [20]: probe aEGFR binding to arrayed compounds – biochemical, biotinylated probe, 635/667 nm fluorescence, primary screen (AID 1097).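 Note: probe is a biotinylated anti-EGFR antibody binding compounds printed on slides; score combines fluorescence near 667 nm and signal to noise of each spot.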 The conditions noted are these: small-molecule microarray, higher = more signal.

Activity calls are given as the source filed them.

Sequence of Neurogenic locus notch homolog protein 2 (Homo sapiens) (Q04721 whole entry, looked up, canonical isoform): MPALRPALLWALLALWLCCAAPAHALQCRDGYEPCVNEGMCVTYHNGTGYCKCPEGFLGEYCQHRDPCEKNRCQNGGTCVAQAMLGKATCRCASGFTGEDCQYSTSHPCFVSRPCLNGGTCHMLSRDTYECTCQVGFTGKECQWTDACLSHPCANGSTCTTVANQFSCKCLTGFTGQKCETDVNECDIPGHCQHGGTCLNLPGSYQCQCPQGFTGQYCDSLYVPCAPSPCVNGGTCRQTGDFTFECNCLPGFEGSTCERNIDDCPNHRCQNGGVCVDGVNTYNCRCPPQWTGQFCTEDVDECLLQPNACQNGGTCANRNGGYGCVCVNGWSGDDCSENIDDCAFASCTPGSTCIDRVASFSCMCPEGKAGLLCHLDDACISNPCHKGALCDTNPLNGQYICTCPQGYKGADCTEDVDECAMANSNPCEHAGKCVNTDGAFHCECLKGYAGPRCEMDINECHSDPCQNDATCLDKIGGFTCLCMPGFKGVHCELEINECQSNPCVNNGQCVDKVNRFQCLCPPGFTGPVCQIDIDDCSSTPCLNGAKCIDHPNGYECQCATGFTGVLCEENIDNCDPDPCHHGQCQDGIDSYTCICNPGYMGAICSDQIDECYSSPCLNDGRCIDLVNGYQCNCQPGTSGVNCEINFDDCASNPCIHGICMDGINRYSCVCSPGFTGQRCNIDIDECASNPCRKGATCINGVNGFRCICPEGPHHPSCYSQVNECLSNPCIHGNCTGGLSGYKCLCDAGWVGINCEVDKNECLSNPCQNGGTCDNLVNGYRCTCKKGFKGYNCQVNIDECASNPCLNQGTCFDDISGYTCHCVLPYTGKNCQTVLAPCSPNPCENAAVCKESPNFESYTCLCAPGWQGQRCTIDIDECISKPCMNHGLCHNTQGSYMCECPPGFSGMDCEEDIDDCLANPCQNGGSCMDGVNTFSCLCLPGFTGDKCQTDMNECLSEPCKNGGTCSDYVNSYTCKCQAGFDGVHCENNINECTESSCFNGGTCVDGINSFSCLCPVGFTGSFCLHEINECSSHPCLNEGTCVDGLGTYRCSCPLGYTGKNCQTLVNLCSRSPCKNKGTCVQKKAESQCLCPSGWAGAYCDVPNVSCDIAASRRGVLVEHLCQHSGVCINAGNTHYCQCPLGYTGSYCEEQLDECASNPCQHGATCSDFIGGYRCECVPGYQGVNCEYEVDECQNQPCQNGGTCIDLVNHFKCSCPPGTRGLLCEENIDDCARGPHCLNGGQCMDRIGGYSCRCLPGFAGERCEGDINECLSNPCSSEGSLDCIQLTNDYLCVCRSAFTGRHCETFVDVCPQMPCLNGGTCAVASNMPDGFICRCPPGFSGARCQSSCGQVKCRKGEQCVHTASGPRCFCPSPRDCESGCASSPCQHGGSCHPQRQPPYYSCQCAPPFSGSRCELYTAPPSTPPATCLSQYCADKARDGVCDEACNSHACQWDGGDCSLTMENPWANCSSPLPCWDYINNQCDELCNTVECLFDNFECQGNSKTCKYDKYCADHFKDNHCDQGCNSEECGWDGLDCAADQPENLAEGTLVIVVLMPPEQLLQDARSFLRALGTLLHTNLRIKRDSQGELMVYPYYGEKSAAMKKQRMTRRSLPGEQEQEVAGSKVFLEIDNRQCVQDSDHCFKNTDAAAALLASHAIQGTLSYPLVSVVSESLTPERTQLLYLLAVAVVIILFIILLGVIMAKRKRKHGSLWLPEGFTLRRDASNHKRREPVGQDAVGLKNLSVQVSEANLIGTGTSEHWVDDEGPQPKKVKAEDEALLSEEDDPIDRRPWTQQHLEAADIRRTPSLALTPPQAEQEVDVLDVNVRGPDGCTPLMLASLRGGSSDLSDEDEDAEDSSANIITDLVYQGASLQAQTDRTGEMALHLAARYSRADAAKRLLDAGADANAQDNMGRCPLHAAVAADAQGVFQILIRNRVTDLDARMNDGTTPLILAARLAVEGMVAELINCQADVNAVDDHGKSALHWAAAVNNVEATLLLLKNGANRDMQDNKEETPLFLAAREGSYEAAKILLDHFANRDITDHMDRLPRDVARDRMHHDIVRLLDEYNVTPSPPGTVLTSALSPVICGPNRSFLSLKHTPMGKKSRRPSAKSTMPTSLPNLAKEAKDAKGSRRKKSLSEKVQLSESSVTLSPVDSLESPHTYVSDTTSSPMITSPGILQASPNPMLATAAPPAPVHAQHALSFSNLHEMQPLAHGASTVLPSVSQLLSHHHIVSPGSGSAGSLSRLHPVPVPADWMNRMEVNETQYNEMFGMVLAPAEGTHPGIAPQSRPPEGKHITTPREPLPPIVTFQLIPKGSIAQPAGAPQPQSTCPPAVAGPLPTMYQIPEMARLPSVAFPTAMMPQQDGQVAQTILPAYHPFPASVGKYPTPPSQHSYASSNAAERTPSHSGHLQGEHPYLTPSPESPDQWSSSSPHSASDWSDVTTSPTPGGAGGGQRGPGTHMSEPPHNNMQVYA
Sequence of Neurogenic locus notch homolog protein 3 (Homo sapiens) (Q9UM47 whole entry, looked up): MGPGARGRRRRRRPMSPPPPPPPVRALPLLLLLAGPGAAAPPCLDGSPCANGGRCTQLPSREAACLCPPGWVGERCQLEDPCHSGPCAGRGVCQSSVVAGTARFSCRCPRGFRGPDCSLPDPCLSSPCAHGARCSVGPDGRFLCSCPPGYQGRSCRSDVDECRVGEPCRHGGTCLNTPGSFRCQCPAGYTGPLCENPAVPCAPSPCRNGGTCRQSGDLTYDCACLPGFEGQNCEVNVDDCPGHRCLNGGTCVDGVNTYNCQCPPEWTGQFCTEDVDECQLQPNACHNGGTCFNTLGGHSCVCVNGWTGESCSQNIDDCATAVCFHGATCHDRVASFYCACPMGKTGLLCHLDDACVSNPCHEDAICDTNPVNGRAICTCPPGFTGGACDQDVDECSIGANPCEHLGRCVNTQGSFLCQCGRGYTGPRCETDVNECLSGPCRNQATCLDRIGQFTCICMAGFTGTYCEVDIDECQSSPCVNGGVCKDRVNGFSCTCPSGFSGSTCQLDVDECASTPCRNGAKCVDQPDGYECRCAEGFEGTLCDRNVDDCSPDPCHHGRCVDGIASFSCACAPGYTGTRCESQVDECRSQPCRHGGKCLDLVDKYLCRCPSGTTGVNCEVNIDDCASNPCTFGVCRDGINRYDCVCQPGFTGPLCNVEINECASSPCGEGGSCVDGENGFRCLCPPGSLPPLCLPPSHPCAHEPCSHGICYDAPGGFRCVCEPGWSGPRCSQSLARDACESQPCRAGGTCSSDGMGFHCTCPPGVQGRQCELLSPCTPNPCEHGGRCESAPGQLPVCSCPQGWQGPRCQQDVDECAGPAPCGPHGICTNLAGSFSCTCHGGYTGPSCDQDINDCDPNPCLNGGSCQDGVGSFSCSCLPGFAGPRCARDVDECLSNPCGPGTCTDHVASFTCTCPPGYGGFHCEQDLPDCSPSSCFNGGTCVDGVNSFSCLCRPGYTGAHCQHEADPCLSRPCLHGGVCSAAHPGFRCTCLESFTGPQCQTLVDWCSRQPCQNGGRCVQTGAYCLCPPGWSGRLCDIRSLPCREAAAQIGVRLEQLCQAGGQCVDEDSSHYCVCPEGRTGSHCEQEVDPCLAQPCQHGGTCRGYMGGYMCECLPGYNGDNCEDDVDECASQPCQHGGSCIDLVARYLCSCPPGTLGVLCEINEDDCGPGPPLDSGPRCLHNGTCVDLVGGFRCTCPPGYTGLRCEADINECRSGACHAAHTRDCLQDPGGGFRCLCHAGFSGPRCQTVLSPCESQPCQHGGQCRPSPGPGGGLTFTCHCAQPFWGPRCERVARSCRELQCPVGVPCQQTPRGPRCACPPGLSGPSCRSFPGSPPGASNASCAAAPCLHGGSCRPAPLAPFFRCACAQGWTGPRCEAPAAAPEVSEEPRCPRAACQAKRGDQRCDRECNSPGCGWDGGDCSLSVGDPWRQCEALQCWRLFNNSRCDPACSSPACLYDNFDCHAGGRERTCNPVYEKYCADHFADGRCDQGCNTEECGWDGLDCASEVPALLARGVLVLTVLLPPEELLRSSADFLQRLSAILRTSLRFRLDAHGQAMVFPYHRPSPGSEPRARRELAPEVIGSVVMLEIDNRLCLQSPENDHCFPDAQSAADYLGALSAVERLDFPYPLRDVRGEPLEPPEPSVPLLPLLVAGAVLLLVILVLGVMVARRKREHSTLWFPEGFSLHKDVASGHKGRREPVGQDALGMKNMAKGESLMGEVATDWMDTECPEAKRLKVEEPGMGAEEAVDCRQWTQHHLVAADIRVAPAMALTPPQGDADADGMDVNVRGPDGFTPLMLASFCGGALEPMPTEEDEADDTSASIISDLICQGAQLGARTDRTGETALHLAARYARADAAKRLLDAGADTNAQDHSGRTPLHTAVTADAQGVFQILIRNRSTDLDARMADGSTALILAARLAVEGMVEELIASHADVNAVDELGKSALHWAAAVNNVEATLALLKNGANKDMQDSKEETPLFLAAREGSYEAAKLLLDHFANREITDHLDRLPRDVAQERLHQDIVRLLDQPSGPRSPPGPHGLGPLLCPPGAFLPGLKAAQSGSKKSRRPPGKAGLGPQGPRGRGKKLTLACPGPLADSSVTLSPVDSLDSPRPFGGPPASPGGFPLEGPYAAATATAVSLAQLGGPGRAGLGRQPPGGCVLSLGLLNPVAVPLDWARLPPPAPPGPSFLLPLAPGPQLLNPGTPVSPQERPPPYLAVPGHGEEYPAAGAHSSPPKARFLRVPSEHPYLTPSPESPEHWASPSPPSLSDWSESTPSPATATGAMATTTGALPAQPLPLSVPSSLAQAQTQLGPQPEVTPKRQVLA

Turning to `O=C1c2ccccc2[C@@]2(Cc3ccccc3N(C3CC3)C2=O)[C@H](c2ccc(CO)cc2)N1Cc1ccccc1C(F)(F)F`, the composite z-score in assay [1] was 0.748; in [2], -0.686; in [3], -0.0507; in assay [4], 0.157; in [5] it was -1.11; in [6] it was 0.809. Besides, the composite z-score was -0.0465 in assay [7]; -0.0438 in [9]; 0.151 in assay [10]; 0.51 in [11]; 1.83 in assay [15]; 0.104 in assay [17]. In addition, the composite z-score is -1.31 in assay [18], -0.0714 in assay [19] and -0.171 in [20]. In addition, the z-score is -0.455 (inactive) in [8]; -0.104 (inactive) in [12]; -0.995 (inactive) in assay [13]; -1.47 (inactive) in assay [14]; -2.03 (inactive) in [16].

Consider `CC(CCN1CCCCc2nc(C)c(C)cc21)=NOC(C)CN1CCCCc2nc(C)c(C)cc21` (stereo not given), for which the composite z-score was -0.275 in assay [1]; 1.93 in [2]; -0.15 in assay [3]; 0.682 in assay [4]; 1.48 in assay [5]; 0.963 in [6]. Besides, the composite z-score was 1.28 in assay [7]; 0.907 in [9]; 0.0174 in assay [10]; 1.52 in assay [11]; 2.37 in assay [15]; -0.0101 in assay [17]. Besides, the values for the composite z-score in assay [18], in assay [19] and in [20] were 1.04, 1.07 and 0.272, respectively. The z-score was 0.748 (inactive) in assay [8]; -1.32 (inactive) in assay [12]; -1.49 (inactive) in assay [13]; 0.187 (inactive) in assay [14]; -0.0919 (inactive) in [16].

As for `O=C1[C@H]2[C@H]3[C@H](O)[C@H](O)CC(=NOCc4ccccc4)[C@@H]3CC[C@H]2C(=O)N1Cc1ccccc1`, the composite z-score in assay [1] is -0.226; in assay [2] it was 0.304; in assay [3], -0.125; in assay [4] it was 0.264; in assay [5] it was 0.758; in [6], -0.0975. For the same molecule, the composite z-score is 0.272 in assay [7]; 0.281 in [9]; -0.0672 in [10]; 0.0044 in assay [11]; 0.577 in assay [15]; -0.21 in [17]. Also, the composite z-score in assay [18] is 0.656; in [19], 0.797; in [20], -0.0828. Besides, the z-score in assay [8] was 0.341 (inactive); in assay [12], -0.132 (inactive); in assay [13] it was -0.176 (inactive); in [14], -1.41 (inactive); in [16] it was 0.263 (inactive).

As for `COc1ccc(O[C@H]2C=C[C@@H](c3ccccc3)O[C@@H]2COC(=O)CCC(C)=NOCC[C@@H]2C=C[C@H](OC(C)=O)[C@@H](COC(C)=O)O2)cc1`, the composite z-score in assay [1] was -0.19; in assay [2] it was 0.779; in assay [3], -0.0363; in [4], -0.171; in [5], -0.086; in assay [6], 0.0028. Further, the composite z-score was -0.183 in assay [7]; 0.406 in assay [9]; 0.305 in [10]; 0.135 in assay [11]; 1.69 in assay [15]; 0.113 in assay [17]. The composite z-score was 0.476 in [18], 0.319 in assay [19] and -0.039 in assay [20]. Further, the z-score in [8] is 1.04 (inactive); in assay [12], -0.209 (inactive); in [13], 0.951 (inactive); in assay [14], 1.62 (inactive); in assay [16] it was -0.211 (inactive).

Consider `CC(C)(C)OC(=O)CC[C@]1(C(N)=O)COC(c2ccc(OCCCO)cc2)=N1`, for which the composite z-score in assay [1] was 0.645; in [2], 2.69; in assay [3], 0.325; in assay [4] it was 0.6; in assay [5] it was 1.39; in assay [6], 1.14. For the same molecule, the composite z-score in assay [7] turned out to be 1.03; in [9], 1.19; in assay [10], 0.462; in [11], 1.09; in assay [15], 3.09; in assay [17] it was 0.65. Moreover, the composite z-score turned out to be 0.115 in assay [18], 0.849 in assay [19] and 0.34 in [20]. Further, the z-score in [8] was 0.266 (inactive); in [12] it was 0.0433 (inactive); in [13], -0.391 (inactive); in assay [14], 0.0262 (inactive); in assay [16], 0.308 (inactive).
